Experimental data reported in PubChem BioAssay.
Active and inactive are the calls of the source. Unless noted, no rule for the calls is given here.

Tests used:
[1] = test system: Wnt5a (protein binding on small-molecule microarray); test: small molecules binding Wnt5a protein – biophysical, small-molecule microarray, 635/667 nm fluorescence, primary screen (AID 1142); conditions: 635 nm fluorescence, higher = more signal;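 also: fluorescence read at 667 nm with signal to noise per printed feature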
[2] = ATP-based viability of Huh7 replicon cells – cell-based, CellTiter-Glo luminescence, basal, 48 h, cytotoxicity control for HCV replication inhibitor project, primary screen (AID 1143); conditions: higher = more signal, called active from +8 up or from −8 down;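 also: Huh7 hepatoma cells carrying a hepatitis C replication reporter with no stimulus; test concentration not given here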
[3] = Pseudomonas biofilm growth suppression – PAO1 strain, BacTiter-Glo luminescence, LB-PBS, primary screen (AID 1144); conditions: P. aeruginosa PAO1 biofilm, 12 h, higher = more signal
[4] = basal CRE-LacZ reporter activity in PC12 – cell-based, unstimulated, primary screen (AID 1145); conditions: no forskolin, luminescence, 4.5 h, higher = more signal, called active from +8 up or from −8 down
[5] = forskolin-driven CRE-LacZ activity in PC12 – cell-based, CRE-LacZ reporter, forskolin-stimulated, primary screen (AID 1146); conditions: luminescence, 4.5 h, higher = more signal, called active from +8 up or from −8 down;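 also: PC12 cells with 6xCRE LacZ reporter stimulated by forskolin 10 µM; beta-galactosidase reporter signal reflecting CREB driven transcription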
[6] = molecular target: Streptavidin (Streptomyces avidinii) (UniProt P22629); test: compounds binding control protein streptavidin – biophysical, small-molecule microarray, 635/667 nm fluorescence, artefact control for SMM compound annotation, primary screen (AID 1147); conditions: higher = more signal;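 also: signal reflects streptavidin binding to arrayed compounds as a control protein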
[7] = probe aInhba binding on compound microarray – biochemical, small-molecule microarray, 635/667 nm fluorescence, primary screen (AID 1148); conditions: higher = more signal;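 also: score merges 667nm spot fluorescence with signal-to-noise for antibody binding to printed compounds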
[8] = molecular target: Torsin-1A (Homo sapiens) (UniProt O14656); test: TOR1A wild-type binding on microarray – cell lysate, small-molecule microarray, lysate, 635/667 nm, primary screen (AID 1149); conditions: COS7 hTOR1A-WT lysate, 635 nm fluorescence, higher = more signal
[9] = molecular target: Torsin-1A (Homo sapiens) (UniProt O14656); test: torsin A mutant lysate binding on microarrays – cell lysate, small-molecule microarray, COS7 lysate, 635/667 nm fluorescence, primary screen (AID 1150); conditions: COS7 hTOR1A mutant lysate, 635 nm fluorescence, higher = more signal;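 also: score pools 667 nm emission and signal to noise measuring lysate protein binding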
[10] = test system: Sonic hedgehog protein (Shh); test: Sonic hedgehog microarray binding compounds – biochemical, small-molecule microarray, 635/667 nm fluorescence, primary screen (AID 1151); conditions: 635 nm fluorescence, higher = more signal;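 also: Shh protein binding to compounds spotted on small-molecule microarray slides; score combines spot fluorescence intensity with signal-to-noise across triplicate slides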
[11] = optical density shifts of acrAB sulA E. coli – strain DRC41, OD650, 48 h, E. coli filamentation inducer project, primary screen (AID 1152); conditions: higher = more signal, called active from +8 up or from −8 down;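 also: E. coli MC1000 strain DRC41 lacking acrAB efflux pump and sulA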
[12] = probe aLefty1 binding on compound microarray – biochemical, small-molecule microarray, 635/667 nm fluorescence, primary screen (AID 1153); conditions: higher = more signal;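 also: score merges spot fluorescence with signal-to-noise ratio from the scanned slide images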
[13] = plasmodial surface anion channel blockers, osmotic lysis – cell-based, P. falciparum Indochina, OD700, 1 h, primary screen (AID 1154); conditions: P. falciparum Indochina infected RBC osmotic lysis, higher = more signal, called active from +8 up or from −8 down
[14] = plasmodial surface anion channel blockers, osmotic lysis – cell-based, P. falciparum Indochina, OD700, 2 h, primary screen (AID 1155);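 also: lysis reports solute entry through the parasite surface anion channel PSAC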; conditions: P. falciparum Indochina infected erythrocytes, higher = more signal, called active from +8 up or from −8 down
[15] = changes in parasitized red cell lysis, either direction – P. falciparum Indochina, OD700, 3 h, PSAC antagonist project, primary screen (AID 1156); conditions: P. falciparum-infected erythrocytes, osmotic lysis, higher = more signal, called active from +8 up or from −8 down
[16] = plasmodial surface anion channel blockers, osmotic lysis – cell-based, P. falciparum Indochina, OD700, 18 h, primary screen (AID 1157); conditions: P. falciparum Indochina infected erythrocytes, osmotic lysis OD700, 18 h; higher = more signal, called active from +8 up or from −8 down
[17] = S6 kinase pathway phospho-S6 level changes – cell-based, A549, cytoblot, luminescence, serum-stimulated, primary screen (AID 1158); conditions: 5 h, higher = more signal;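 also: serum-stimulated A549 lung adenocarcinoma cells; signal is phosphorylated S6 detected by cytoblot immunostaining with HRP secondary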
[18] = molecular target: NADPH oxidase 2 (Homo sapiens) (UniProt P04839); test: compounds shifting NOX2 Amplex Red fluorescence – cell-based, HEK293-NOX2, PMA-stimulated, NOX inhibitor project, primary screen (AID 1159); conditions: 45 min, higher = more signal, called active from +8 up or from −8 down; also: test concentration not given here
[19] = molecular target: NADPH oxidase 4 (Homo sapiens) (UniProt Q9NPH5); test: compounds shifting NOX4 Amplex Red fluorescence – cell-based, HEK293-NOX4, tetracycline-induced, NOX inhibitor project, primary screen (AID 1160); conditions: HEK293-NOX4, Amplex Red H2O2 fluorescence, 45 min; higher = more signal, called active from +8 up or from −8 down
[20] = molecular target: NADPH oxidase 5 (Homo sapiens) (UniProt Q96PH1); test: compounds shifting NOX5 Amplex Red fluorescence – cell-based, HEK293-NOX5, NOX inhibitor project, primary screen (AID 1161); conditions: HEK293-NOX5, ionomycin, 45 min, higher = more signal
Sequence of NADPH oxidase 5 (Homo sapiens) (Q96PH1 whole entry, looked up): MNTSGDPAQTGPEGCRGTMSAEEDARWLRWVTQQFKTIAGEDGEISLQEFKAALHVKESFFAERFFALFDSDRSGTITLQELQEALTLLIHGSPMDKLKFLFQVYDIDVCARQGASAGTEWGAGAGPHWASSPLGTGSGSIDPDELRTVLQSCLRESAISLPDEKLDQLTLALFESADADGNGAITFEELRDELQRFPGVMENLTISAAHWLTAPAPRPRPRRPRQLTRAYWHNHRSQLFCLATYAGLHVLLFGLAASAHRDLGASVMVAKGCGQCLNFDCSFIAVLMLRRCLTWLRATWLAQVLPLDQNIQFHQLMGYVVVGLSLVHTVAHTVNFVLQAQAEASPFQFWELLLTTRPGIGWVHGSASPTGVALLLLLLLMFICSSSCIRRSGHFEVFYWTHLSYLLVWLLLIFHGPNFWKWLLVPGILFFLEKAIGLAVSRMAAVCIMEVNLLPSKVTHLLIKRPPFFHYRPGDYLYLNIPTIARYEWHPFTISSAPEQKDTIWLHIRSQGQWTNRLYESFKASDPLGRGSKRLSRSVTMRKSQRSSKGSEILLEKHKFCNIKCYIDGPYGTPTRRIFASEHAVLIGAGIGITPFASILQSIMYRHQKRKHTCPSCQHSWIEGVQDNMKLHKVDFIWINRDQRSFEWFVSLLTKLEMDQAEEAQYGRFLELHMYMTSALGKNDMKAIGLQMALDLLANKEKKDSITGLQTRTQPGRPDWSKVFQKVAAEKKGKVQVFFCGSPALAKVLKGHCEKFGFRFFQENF

Sequence of Torsin-1A (Homo sapiens) (O14656 whole entry, looked up): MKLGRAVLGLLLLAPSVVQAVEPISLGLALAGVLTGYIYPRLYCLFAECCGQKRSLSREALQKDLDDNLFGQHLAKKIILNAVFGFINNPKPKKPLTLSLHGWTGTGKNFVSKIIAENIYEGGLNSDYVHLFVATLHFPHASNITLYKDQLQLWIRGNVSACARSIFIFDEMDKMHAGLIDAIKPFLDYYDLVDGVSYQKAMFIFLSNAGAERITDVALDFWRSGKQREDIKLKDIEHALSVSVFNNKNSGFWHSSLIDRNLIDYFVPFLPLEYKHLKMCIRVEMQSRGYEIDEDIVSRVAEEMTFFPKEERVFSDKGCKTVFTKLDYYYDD
Sequence of NADPH oxidase 2 (Homo sapiens) (P04839 whole entry, looked up): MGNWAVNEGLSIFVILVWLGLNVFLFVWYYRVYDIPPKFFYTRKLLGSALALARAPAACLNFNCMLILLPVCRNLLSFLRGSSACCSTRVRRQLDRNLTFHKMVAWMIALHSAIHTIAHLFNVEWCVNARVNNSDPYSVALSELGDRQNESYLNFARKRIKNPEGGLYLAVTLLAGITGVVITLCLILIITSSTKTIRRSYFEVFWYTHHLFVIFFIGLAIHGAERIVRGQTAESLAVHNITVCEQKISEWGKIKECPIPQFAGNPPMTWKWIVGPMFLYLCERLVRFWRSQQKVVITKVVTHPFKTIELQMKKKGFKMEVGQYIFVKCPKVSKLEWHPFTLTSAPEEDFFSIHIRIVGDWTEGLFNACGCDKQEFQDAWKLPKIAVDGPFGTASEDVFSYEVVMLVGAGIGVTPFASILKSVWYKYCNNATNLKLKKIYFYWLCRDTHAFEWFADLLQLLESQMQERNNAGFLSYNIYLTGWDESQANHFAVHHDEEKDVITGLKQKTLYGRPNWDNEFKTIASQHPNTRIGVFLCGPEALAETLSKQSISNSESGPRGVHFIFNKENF
Sequence of Streptavidin (Streptomyces avidinii) (P22629 whole entry, looked up): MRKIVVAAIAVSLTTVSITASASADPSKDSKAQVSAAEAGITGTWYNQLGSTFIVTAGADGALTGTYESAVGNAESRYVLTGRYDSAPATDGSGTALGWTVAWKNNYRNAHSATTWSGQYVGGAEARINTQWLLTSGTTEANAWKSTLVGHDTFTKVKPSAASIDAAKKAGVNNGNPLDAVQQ
Sequence of NADPH oxidase 4 (Homo sapiens) (Q9NPH5 whole entry, looked up): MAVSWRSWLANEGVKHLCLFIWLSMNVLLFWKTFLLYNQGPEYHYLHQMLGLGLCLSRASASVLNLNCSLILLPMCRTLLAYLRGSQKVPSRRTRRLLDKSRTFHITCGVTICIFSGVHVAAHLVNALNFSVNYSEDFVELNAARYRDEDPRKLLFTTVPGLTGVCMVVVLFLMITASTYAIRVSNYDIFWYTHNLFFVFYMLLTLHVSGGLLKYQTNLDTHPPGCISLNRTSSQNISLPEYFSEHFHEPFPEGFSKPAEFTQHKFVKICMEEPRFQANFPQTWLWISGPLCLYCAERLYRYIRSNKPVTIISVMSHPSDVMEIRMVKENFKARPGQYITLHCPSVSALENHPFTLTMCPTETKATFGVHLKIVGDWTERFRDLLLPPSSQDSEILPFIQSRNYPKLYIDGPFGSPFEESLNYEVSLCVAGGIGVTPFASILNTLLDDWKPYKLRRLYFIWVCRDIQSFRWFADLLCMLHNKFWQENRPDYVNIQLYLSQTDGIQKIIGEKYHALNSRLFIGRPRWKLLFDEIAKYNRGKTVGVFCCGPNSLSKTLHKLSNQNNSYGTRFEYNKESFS

SMILES | composite z-score [1] | z-score [2] | z-score [3] | z-score [4] | z-score [5] | composite z-score [6] | composite z-score [7] | composite z-score [8] | composite z-score [9] | composite z-score [10] | z-score [11] | composite z-score [12] | z-score [13] | z-score [14] | z-score [15] | z-score [16] | z-score [17] | z-score [18] | z-score [19] | z-score [20]
COc1ccc(O[C@H]2C=C[C@@H](c3ccccc3)O[C@@H]2COC(=O)CCC(C)=NOC[C@@H](O)[C@H]2O[C@@H]3OC(C)(C)O[C@@H]3[C@H]2O)cc1 | 0.383 | -0.119 (inactive) | -0.108 (inactive) | -1.14 (inactive) | -0.866 (inactive) | 1.15 | -0.0963 | 0.624 | 0.891 | 1.14 | -1.89 (inactive) | 0.0004 | 4.09 (inactive) | 1.12 (inactive) | 1.11 (inactive) | 0.662 (inactive) | 0.332 | -1.42 (inactive) | 0.0675 (inactive) | -1.42
C#CCCCON=C1C[C@@H](O)[C@@H](O)[C@@H]2[C@@H]3C(=O)N(c4ccc(F)cc4F)C(=O)[C@@H]3CC[C@@H]12 | 0.09 | -0.459 (inactive) | 0.589 (inactive) | -0.564 (inactive) | -0.392 (inactive) | -0.091 | -0.213 | 0.061 | 0.0576 | 0.351 | 0.177 (inactive) | -0.147 | 1.22 (inactive) | 0.719 (inactive) | 0.642 (inactive) | 0.0591 (inactive) | -0.404 | 2.01 (inactive) | 0.813 (inactive) | 0.0107
CC(C)CON=C1C[C@@H](O)[C@@H](O)[C@@H]2[C@@H]3C(=O)N(C4CCCCC4)C(=O)[C@@H]3CC[C@@H]12 | -0.146 | -0.82 (inactive) | -0.342 (inactive) | 0.156 (inactive) | 0.147 (inactive) | 0.115 | -0.128 | -0.792 | -0.0797 | -0.318 | -1.24 (inactive) | -0.0662 | -0.133 (inactive) | -0.346 (inactive) | -0.383 (inactive) | -0.0384 (inactive) | -0.354 | 1 (inactive) | -1.59 (inactive) | -0.143
CCOC(=O)NN=C1C[C@@H](O)[C@@H](O)[C@@H]2[C@@H]3C(=O)N(Cc4ccccc4)C(=O)[C@@H]3CC[C@H]12 | -0.0307 | -0.239 (inactive) | -0.704 (inactive) | -0.837 (inactive) | -0.175 (inactive) | 1.09 | -0.214 | 0.0722 | 1.36 | -0.171 | -0.356 (inactive) | -0.332 | 1.39 (inactive) | -0.673 (inactive) | -0.0654 (inactive) | -1.36 (inactive) | 0.577 | 1.15 (inactive) | 0.547 (inactive) | 0.0313
CCOC(=O)NN=C1C[C@@H](O)[C@@H](O)[C@@H]2[C@@H]3C(=O)N(Cc4ccc5c(c4)OCO5)C(=O)[C@@H]3CC[C@H]12 | -0.193 | -0.136 (inactive) | 1.46 (inactive) | -0.658 (inactive) | 0.619 (inactive) | -0.563 | -0.128 | -0.566 | -0.282 | 0.14 | 0.245 (inactive) | -0.239 | 5.49 (inactive) | 0.756 (inactive) | 0.41 (inactive) | 0.476 (inactive) | -0.4 | -3.49 (inactive) | -0.0101 (inactive) | -0.598
COc1ccc(O[C@H]2C=C[C@@H](c3ccccc3)O[C@@H]2COC(=O)CCC(C)=NO[C@@H]2O[C@H](COC(C)=O)[C@@H](OC(C)=O)[C@H](OC(C)=O)[C@H]2OC(C)=O)cc1 | 0.0276 | -0.178 (inactive) | -0.333 (inactive) | 2.85 (inactive) | 0.847 (inactive) | 0.484 | -0.106 | 0.495 | 0.21 | 0.918 | 0.37 (inactive) | -0.019 | 1.73 (inactive) | 0.583 (inactive) | 1.1 (inactive) | 0.539 (inactive) | -1.01 | 1.08 (inactive) | 1.75 (inactive) | 0.222
CC(CCN1CCCCc2nc(C)c(C)cc21)=NOC[C@@H](C)[C@H](OCc1ccccc1)C(C)C | -0.876 | -1.07 (inactive) | -0.4 (inactive) | 0.262 (inactive) | 0.264 (inactive) | -2.45 | -0.37 | -1.62 | -1.49 | -0.689 | -0.605 (inactive) | -0.502 | -0.0226 (inactive) | -1.71 (inactive) | 0.167 (inactive) | -1.99 (inactive) | 1.08 | -1.86 (inactive) | -0.629 (inactive) | -3.18
COC(=O)[C@H]1[C@@H](O)[C@@]2(O)c3ccccc3O[C@@]2(c2ccccc2)[C@@H]1c1ccccc1 | -0.113 | -0.359 (inactive) | 0.576 (inactive) | 1.57 (inactive) | 0.0923 (inactive) | -0.419 | -0.0361 | -0.225 | 0.258 | 0.143 | -0.262 (inactive) | -0.193 | 0.249 (inactive) | 0.454 (inactive) | 0.296 (inactive) | 0.148 (inactive) | 0.0192 | -0.481 (inactive) | 0.526 (inactive) | 0.152
